Records with an inconclusive call do not appear. Calls of active or inactive are those of the source. Calls come from the whole dose curve; as a rule, active = well fitted inhibition curve with a large enough effect; inconclusive = small, poorly fitted or top-dose-only effect; inactive = flat fitted curve, though single readings scatter. Peptide text beside a SMILES is read from it.
Columns and labels:
Assay in all cases: qHTS profiling for inhibitors of Plasmodium falciparum proliferation (AID 504749); note: nearly all actives have a fitted effect of over 60% in size
Settings in all cases: P. falciparum in erythrocytes, SYBR Green DNA, 72 h; series mostly up to 28.7 µM
CP286 = tested on: CP286
Method in brief: (§1)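 Infected RBCs, 0.3% parasitemia/2.5% Hct final; cpd 72 h, 37 C, 5% CO2; lysis buffer with saponin/triton/SYBR Green I, o/n RT dark; FI 485/535; norm. to artemisinin (0.29 uM) and DMSO.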

CP291 = tested on: CP291
Method in brief: as §1

CP297 = tested on: CP297
Method in brief: as §1

CP305 = tested on: CP305
Method in brief: as §1

CP315 = tested on: CP315
Method in brief: as §1

CP325 = tested on: CP325
Method in brief: as §1

CP329 = tested on: CP329
Method in brief: as §1

CP335 = tested on: CP335
Method in brief: as §1

DFO2036 = tested on: DFO2036
Method in brief: as §1

DIV14 = tested on: DIV14
Method in brief: as §1

DIV17 = tested on: DIV17
Method in brief: as §1

DIV30 = tested on: DIV30
Method in brief: as §1

Dd2 = tested on: Dd2
Method in brief: as §1

ECU = tested on: ECU
Method in brief: as §1

FAB9 = tested on: FAB9
Method in brief: as §1

GB4 = tested on: GB4
Method in brief: as §1

HB3 = tested on: HB3
Method in brief: as §1

ICS = tested on: ICS
Method in brief: as §1

JCK = tested on: JCK
Method in brief: as §1

N140 = tested on: N140
Method in brief: as §1

Measured: Potency
Potency is the fitted concentration of half-maximal effect.

CC(C)(S)[C@@H](N)C(=O)O
inactive: all assays above

CCC1=C(C)CN(C(=O)NCCc2ccc(S(=O)(=O)NC(=O)NC3CCC(C)CC3)cc2)C1=O (stereo not drawn)
inactive: all assays above

CCCc1cc(=O)[nH]c(=S)[nH]1
inactive: all assays above

O=C(O)c1cccc(-c2noc(-c3ccccc3F)n2)c1
inactive: all assays above

CC1(C)CCC(C)(C)c2cc(NC(=O)c3ccc(C(=O)O)cc3)ccc21
inactive: all assays above

CN(C)CCc1c[nH]c2ccc(Cn3cncn3)cc12
inactive: all assays above

Nc1cc(C(Cl)=C(Cl)Cl)c(S(N)(=O)=O)cc1S(N)(=O)=O
inactive: all assays above

CCCOc1ccc2nc(NC(=O)OC)[nH]c2c1
inactive: all assays above

Cc1cccc(C)c1OCC(=O)N[C@@H](Cc1ccccc1)[C@@H](O)C[C@H](Cc1ccccc1)NC(=O)[C@H](C(C)C)N1CCCNC1=O
active: CP286 7080 nM | CP291 13500 nM | CP297 4260 nM | CP305 13500 nM | CP315 6750 nM | CP325 13500 nM | CP329 12000 nM | CP335 4780 nM | DFO2036 3980 nM | DIV14 1900 nM | DIV17 1900 nM | DIV30 1900 nM | Dd2 10000 nM | ECU 1000 nM | FAB9 11200 nM | GB4 3790 nM | HB3 7940 nM | ICS 891 nM | JCK 7940 nM | N140 708 nM

CCOc1cc(CC(=O)N[C@@H](CC(C)C)c2ccccc2N2CCCCC2)ccc1C(=O)O
inactive: all assays above

O=C(O)c1cc(=O)c2c(OCC(O)COc3cccc4oc(C(=O)O)cc(=O)c34)cccc2o1
inactive: all assays above

COc1ccc(C2(C#N)CCC(C(=O)O)CC2)cc1OC1CCCC1 (stereo not drawn)
inactive: all assays above

O=C(NC(Cc1cc(=O)[nH]c2ccccc12)C(=O)O)c1ccc(Cl)cc1 (stereo not drawn)
inactive: all assays above

N[C@@H](Cc1cc(I)c(Oc2cc(I)c(O)c(I)c2)c(I)c1)C(=O)O
inactive: all assays above

Cc1ccc(C)c(OCCCC(C)(C)C(=O)O)c1
inactive: all assays above

O=C(O)c1cccnc1Nc1cccc(C(F)(F)F)c1
inactive: all assays above

C[C@H](Cn1cnc2c(N)ncnc21)OCP(=O)(O)O
inactive: all assays above

CCC(C)(Oc1ccc(C2(c3ccc(OC(C)(CC)C(=O)O)cc3)CCCCC2)cc1)C(=O)O (stereo not drawn)
inactive: all assays above

CN1C(C(=O)Nc2ccccn2)=C(O)c2sccc2S1(=O)=O
inactive: all assays above

O=C(NCCO[N+](=O)[O-])c1cccnc1
inactive: all assays above

Cc1cc2cc3c(C)cc(=O)oc3c(C)c2o1
inactive: all assays above

COC(=O)[C@H](Cc1ccccc1)NC(=O)[C@@H](N)CC(=O)O (H-Asp-Phe-OMe)
inactive: all assays above

C[C@]12CCC(=O)C=C1CC[C@@H]1[C@H]2[C@@H](O)C[C@@]2(C)[C@H]1CC[C@]2(O)C(=O)CO
inactive: all assays above

CCOC(=O)c1c(C)n(C)c2ccc(O)cc12
not listed: N140
inactive: all other assays above

CS(=O)(=O)OCCCCOS(C)(=O)=O
inactive: all assays above

CC1(C)NC(=O)N(c2ccc([N+](=O)[O-])c(C(F)(F)F)c2)C1=O
inactive: all assays above

Nc1ccc(S(N)(=O)=O)cc1
inactive: all assays above

CCCCc1ccc2nc(NC(=O)OC)[nH]c2c1
inactive: all assays above

Nc1ccn([C@@H]2O[C@H](CO)[C@@H](O)C2O)c(=O)n1 (stereo partly drawn)
not listed: DIV30
inactive: all other assays above

O=P(O)(O)C(O)(Cn1ccnc1)P(=O)(O)O
inactive: all assays above

CC(S)C(=O)NCC(=O)O (stereo not drawn)
inactive: all assays above

COc1cc(OC)c(C(=O)CCCN2CCCC2)c(OC)c1
not listed: DIV17
inactive: all other assays above

COC1=C(OC)C(=O)C(CCCCCCCCCCO)=C(C)C1=O
not listed: DIV17 | GB4
inactive: all other assays above

CC[C@]1(O)C[C@H]2CN(CCc3c([nH]c4ccccc34)[C@@](C(=O)OC)(c3cc4c(cc3OC)N(C=O)[C@H]3[C@@](O)(C(=O)OC)[C@H](OC(C)=O)[C@]5(CC)C=CCN6CC[C@]43[C@@H]65)C2)C1
active: CP286 70.8 nM | CP291 3380 nM | CP297 3010 nM | DFO2036 1780 nM | DIV30 3380 nM | Dd2 199 nM | HB3 447 nM | ICS 100 nM | N140 3550 nM

N=C(N=C(N)N)N1CCOCC1
not listed: CP329
inactive: all other assays above

Cn1c(NCCN(CCO)CCCc2ccc([N+](=O)[O-])cc2)cc(=O)n(C)c1=O
inactive: all assays above

O=C(O)CCNC(=O)c1ccc(N=Nc2ccc(O)c(C(=O)O)c2)cc1
not listed: Dd2 | HB3
inactive: all other assays above

COc1cc2c(cc1OC)C1CC(=O)C(CC(C)C)CN1CC2 (stereo not drawn)
inactive: all assays above

CNC[C@H](O)c1ccc(O)c(O)c1
not listed: CP335
inactive: all other assays above

Clc1ccc(C(Cn2ccnc2)OCc2ccsc2Cl)c(Cl)c1 (stereo not drawn)
active: CP286 7080 nM | CP291 12000 nM | CP297 3790 nM | CP305 12000 nM | CP315 15100 nM | CP325 12000 nM | CP329 13500 nM | CP335 4780 nM | DFO2036 3160 nM | DIV14 1900 nM | DIV17 1690 nM | DIV30 4780 nM | Dd2 3160 nM | ECU 1410 nM | GB4 1690 nM | HB3 3160 nM | ICS 1000 nM | JCK 5010 nM | N140 2820 nM

O=c1oc2cc(O)ccc2s1
not listed: DIV14 | DIV17 | GB4 | ICS
inactive: all other assays above

CN(C)C(=O)COC(=O)Cc1ccc(OC(=O)c2ccc(N=C(N)N)cc2)cc1
not listed: Dd2
inactive: all other assays above

CN(C)c1ccc2nc3ccc(=[N+](C)C)cc-3sc2c1
active: CP286 12.6 nM | CP291 53.6 nM | CP297 67.5 nM | CP305 21.3 nM | CP315 151 nM | CP325 47.8 nM | CP329 60.1 nM | CP335 37.9 nM | DFO2036 70.8 nM | DIV14 26.9 nM | DIV17 19 nM | DIV30 67.5 nM | Dd2 39.8 nM | ECU 25.1 nM | FAB9 31.6 nM | GB4 30.1 nM | HB3 22.4 nM | ICS 7.1 nM | N140 56.2 nM

CNC[C@@H](O)[C@@H](O)[C@H](O)[C@H](O)CO
not listed: CP325
inactive: all other assays above

c1ccc2[nH]c(-c3cscn3)nc2c1
not listed: CP297
inactive: all other assays above

CCN(CC)CCOc1ccc(Cc2ccccc2)cc1
not listed: DIV14
inactive: all other assays above

Oc1ccc(OCc2ccccc2)cc1
not listed: CP305 | ICS
inactive: all other assays above

CC(C)[C@H](N)C(=O)OCCOCn1cnc2c(=O)[nH]c(N)nc21
inactive: all assays above

O=C(CS(=O)Cc1ccco1)NCC=CCOc1cc(CN2CCCCC2)ccn1 (stereo not drawn)
not listed: CP297
inactive: all other assays above

Nc1cccc2c1CN(C1CCC(=O)NC1=O)C2=O (stereo not drawn)
inactive: all assays above

Cc1c(OCC(F)(F)F)ccnc1CS(=O)c1nc2ccccc2[nH]1 (stereo not drawn)
not listed: DIV14 | ICS
inactive: all other assays above

O=C1c2ccccc2-c2n[nH]c3cccc1c23
not listed: CP335 | GB4 | ICS
inactive: all other assays above

CCCCN(CCCC)CCC(O)c1cc2c(Cl)cc(Cl)cc2c2cc(C(F)(F)F)ccc12 (stereo not drawn)
active: CP286 8.9 nM | CP291 28.7 nM | CP297 18.1 nM | CP305 36.1 nM | CP315 51 nM | CP325 28.7 nM | CP329 51 nM | CP335 8.1 nM | DFO2036 8.9 nM | DIV30 10.2 nM | Dd2 2.8 nM | ECU 7.9 nM | FAB9 11.2 nM | HB3 6.3 nM | ICS 0.6 nM | JCK 10000 nM | N140 3.2 nM

CC(C)c1ccc2oc3nc(N)c(C(=O)O)cc3c(=O)c2c1
not listed: ECU
inactive: all other assays above
